This passage reports growth inhibition call results from the antibiotic and cytotoxicity screens of Wong et al. (2023).

Screen size: about 39,000 compounds; about 500 (1.3%) were called active. This excerpt belongs to a sample that is enriched for actives.

For this test, the system named is S. aureus RN4220. Nature of the test: growth inhibition call (relative growth <= 0.2). The settings on record: 50 µM.
In the case of `O=c1[nH]c(=O)c2cc(Br)ccc2[nH]1`, the growth inhibition call is “inactive”.
The result for `Cc1cc(NN)nc(SCC(=O)NN)n1` reads “inactive”.
Next, `CO[C@H]1CN(C)C(=O)c2ccc(NC(=O)Nc3cccc(F)c3)cc2OC[C@H](C)N(C(=O)Nc2c(C)noc2C)C[C@@H]1C`: “inactive”; `C[C@@H]1CN([C@H](C)CO)C(=O)c2cc(C#Cc3ccccc3F)cnc2O[C@H]1CN(C)S(=O)(=O)c1ccccc1`: “inactive”.
Next, `CC(C)NC(=O)N(C)C[C@H]1Oc2ccc(NC(=O)NC3CCCCC3)cc2C(=O)N([C@H](C)CO)C[C@@H]1C`: “inactive”; `Cc1noc(C)c1S(=O)(=O)N(C)C[C@@H]1Oc2ccc(NS(=O)(=O)c3ccc(Cl)cc3)cc2CC(=O)N([C@H](C)CO)C[C@H]1C`: “inactive”.
For `C[C@@H]1CN([C@@H](C)CO)C(=O)c2cc(NS(C)(=O)=O)ccc2O[C@@H]1CN(C)C(=O)Nc1ccc2c(c1)OCO2`, the growth inhibition call was “inactive”.
The result for `CN1C(=O)[C@@]2(c3cc(Cl)ccc31)[C@H](C(=O)O)[C@H]1C(=O)O[C@H](c3ccccc3)[C@H](c3ccccc3)N1[C@@H]2c1ccc(F)cc1` reads “active”.
The result for `N[C@@H]1CC[C@@H](c2ccc(Cl)c(Cl)c2)c2ccccc21` reads “active”; that for `CO/N=C(\C(=O)N[C@@H]1C(=O)N2C(C(=O)O[C@@H](C)OC(C)=O)=C(COC(N)=O)CS[C@H]12)c1ccco1`, “inactive”.
The result for `CC1CN(c2c(F)c(N)c3c(=O)c(C(=O)O)cn(C4CC4)c3c2F)CC(C)N1` (stereo unspecified) reads “inactive”; that for `C[C@@H]1CN([C@@H](C)CO)S(=O)(=O)c2ccc(Br)cc2O[C@H]1CN(C)S(=O)(=O)c1ccc(F)cc1`, “inactive”; that for `C[C@@H]1CN([C@H](C)CO)C(=O)c2cc(NC(=O)Nc3ccc4c(c3)OCO4)ccc2O[C@@H](C)CCCCO[C@@H]1CN(C)C(=O)c1ccccc1`, “inactive”.
As to `O=C(O)c1ccccc1-c1ccco1`, the growth inhibition call is “inactive”.
As for `NNC(=O)[C@@H]1C(c2ccccc2)[C@H]1C(=O)NN` (stereo partly specified), the growth inhibition call was “inactive”.
Next, `C[C@@H]1CCCCO[C@@H](CN(C)S(=O)(=O)c2ccc(F)cc2)[C@H](C)CN([C@@H](C)CO)C(=O)c2cc(NC(=O)CCC(F)(F)F)ccc2O1`: “inactive”.
The result for `Cc1cccnc1[C@@H](NC(=O)C1CCN(CCOc2ccc(Cl)cc2Cl)CC1)c1ccc(Cl)cc1` reads “active”; that for `C[C@@H]1CN([C@@H](C)CO)C(=O)c2cc(NC(=O)CCC(F)(F)F)ccc2O[C@H]1CN(C)C(=O)Nc1ccc(C(F)(F)F)cc1`, “inactive”; that for `CN[C@@H]1[C@@H](O[C@H]2O[C@H](CO)[C@@H](N)[C@H](O)[C@H]2O)O[C@H]2C[C@@H](N)[C@H](O[C@H]3[C@H](O)[C@@H](O)[C@H](N)C[C@@H]3N)O[C@@H]2[C@@H]1O`, “inactive”.
Next, `O=C(N[C@@H](c1ccc(-c2ccccc2)cc1)c1cnccn1)C1CCN(Cc2ccc(Oc3ccccc3)cc2)CC1`: “inactive”.
Regarding `COc1ccc2cc(-c3cc(-c4cc(Cl)cc(Cl)c4)nn3[C@@H](C)c3ccc(C(=O)NCCC(=O)O)cc3)ccc2c1`, the growth inhibition call was “inactive”.
In the case of `C[C@@H]1CCCCO[C@H](CN(C)Cc2ccc(C(F)(F)F)cc2)[C@@H](C)CN([C@@H](C)CO)C(=O)c2cc(NS(=O)(=O)c3ccc(Cl)cc3)ccc2O1`, the growth inhibition call is “inactive”.
Next, `C[C@@H]1CN([C@@H](C)CO)C(=O)c2cc(NS(=O)(=O)c3ccccc3)ccc2O[C@@H](C)CCCCO[C@@H]1CN(C)Cc1ccc2c(c1)OCO2`: “inactive”.
Next, `CNC[C@@H]1Oc2cc(C#CCN(C)C)ccc2S(=O)(=O)N([C@@H](C)CO)C[C@@H]1C`: “inactive”; `Cn1cnc(CCNC(=O)C[C@H]2CC[C@H]3[C@@H](COC[C@H](O)CN3C(=O)Nc3ccc(C(F)(F)F)cc3)O2)c1`: “inactive”; `Cc1ccc(C(=O)Oc2ccc(/C=N/c3cccs3)cc2)cc1`: “inactive”.
Next, `C[C@@H]1CCCCO[C@@H](CN(C)C(=O)C2CCCCC2)[C@@H](C)CN([C@H](C)CO)C(=O)c2cc(NC(=O)C3CCCCC3)ccc2O1`: “inactive”; `O=C(C[C@H]1CC[C@@H]2[C@H](COC[C@@H](O)CN2C(=O)Nc2cc(Cl)cc(Cl)c2)O1)N1CCOCC1`: “inactive”.
In the case of `C[C@@H]1CN([C@H](C)CO)C(=O)CCCn2nncc2CO[C@H]1CN(C)C(=O)Nc1ccc(C(F)(F)F)cc1`, the growth inhibition call is “active”.
Next, `C[C@@H]1CCCCO[C@H](CN(C)Cc2ccccc2)[C@@H](C)CN([C@@H](C)CO)C(=O)c2cc(NS(=O)(=O)c3ccc(F)cc3)ccc2O1`: “inactive”.
The result for `Cc1noc(C)c1NC(=O)N(C)C[C@@H]1OCCCC[C@@H](C)Oc2ccc(NC(=O)Cc3ccccc3)cc2C(=O)N([C@@H](C)CO)C[C@@H]1C` reads “inactive”.
Next, `O=C1CCCNc2ccc(Cl)cc21`: “inactive”; `O=C(C[C@@H]1CC[C@H]2[C@@H](COC[C@@H](O)CN2C(=O)Nc2cccc(F)c2)O1)NCCCN1CCOCC1`: “inactive”.
Regarding `COc1ccc(Nc2ccc(-c3ccncc3)s2)cc1Cl`, the growth inhibition call was “inactive”.
Next, `COCC#Cc1ccc([C@H]2[C@@H](CO)N3C(=O)CN(C(=O)c4ccncc4)C[C@H]23)cc1`: “inactive”; `COc1ccc(NC(=O)Nc2ccc3c(c2)C(=O)N([C@H](C)CO)C[C@H](C)[C@H](CN(C)C(=O)C2CCCCC2)OCCCC[C@H](C)O3)cc1`: “inactive”; `CCc1ccc(OC[C@@H](O)CN)cc1`: “inactive”.
Next, `COc1cccc(-c2cnc3c(c2)C(=O)N([C@H](C)CO)C[C@H](C)[C@H](CN(C)S(=O)(=O)c2cn(C)cn2)O3)c1`: “inactive”; `CC1(C)Cc2c(-c3ccccc3)c(-c3ccc(Cl)cc3)c(CC(=O)O)n2C1`: “active”.
The result for `Cc1noc(C)c1S(=O)(=O)Nc1ccc2c(c1)CC(=O)N([C@@H](C)CO)C[C@H](C)[C@H](CN(C)S(=O)(=O)c1cn(C)cn1)O2` reads “inactive”; that for `C[C@H]1CN([C@@H](C)CO)C(=O)CCCn2nncc2CO[C@H]1CN(C)C(=O)Nc1ccc(C(C)(C)C)cc1`, “inactive”.
